This note sets out measurements from PubChem BioAssay AID2174 (The Scripps Research Institute Molecular Screening Center, 2009).

The structures appear in SMILES notation. Screen size: about 320,000 compounds; about 500 (0.16%) were called active.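 How the source made its calls: active means inhibition above the mean of all tested compounds plus 3 SD, set per campaign (cut at about 14% in these data); inactive means the rest.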 The list comes from a sample in which actives are over-represented; it also holds similar structures and randomly drawn compounds.

Chain of Acyl-protein thioesterase 1 (Homo sapiens) (O75608 whole entry, looked up): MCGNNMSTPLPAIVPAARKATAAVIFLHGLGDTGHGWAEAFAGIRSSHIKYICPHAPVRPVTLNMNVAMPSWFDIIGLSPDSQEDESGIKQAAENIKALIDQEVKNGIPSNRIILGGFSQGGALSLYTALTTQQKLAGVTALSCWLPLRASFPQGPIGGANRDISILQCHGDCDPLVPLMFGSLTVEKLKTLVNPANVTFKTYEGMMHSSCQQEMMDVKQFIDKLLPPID

This assay addresses Acyl-protein thioesterase 1 (Homo sapiens) (UniProt O75608). Kind of assay: LYPLA1 inhibitors, primary screen, counter-screen for PME1 inhibitor project, biochemical, fluorescence polarization, FP-Rh probe ABPP (AID 2174).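 Further: inhibitors block serine hydrolase probe labeling of LYPLA1 so polarization falls; 0% = enzyme with DMSO and 100% = wells lacking LYPLA1.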 The settings on record: recombinant LYPLA1, FP-Rh probe fluorescence polarization; at 5.9 µM; active compounds read high.
Take `COc1cc(OC)cc(-c2c(-c3ccc(F)cc3)c3cc(-c4ccc5cc[nH]c5c4)ccc3n2C)c1`: the inhibition is -1.29% (inactive).

For `CC1CCCCC1NC(=O)NC(=O)COC(=O)C1=NN(c2ccccc2)C(=O)CC1` (stereo not given), the inhibition was -3.28% (inactive). As to `O=C(c1ccc(-c2ccccc2)cc1)C1CCCN(C(=O)c2cncs2)C1` (stereo not given), the inhibition was 24% (active).

In the case of `O=C(CSc1ncnc2c1nnn2Cc1ccc(F)cc1)NC1CCCC1`, the inhibition was 1.1% (inactive). With `CC(=O)Nc1ccc(C(=O)N(C2=NC(C)CS2)c2ccc(Cl)cc2)cc1` (stereo not given), the inhibition is -16.3% (inactive). To `Cc1ccc(S(=O)(=O)N2CCC(C(=O)N[C@@H](C)C(=O)NCCc3ccccc3)CC2)cc1` belongs 2.54% (inactive); to `O=C(NCCc1ccccc1)C(=O)NCC1OCCN1S(=O)(=O)c1cccs1` (stereo not given), 2.86% (inactive); to `CSc1c(SCc2ccccc2)cnn(Cc2ccccc2)c1=O`, 15% (active). Consider `Cc1c(C(=O)NCCN2C(=O)S/C(=C\c3cccs3)C2=O)cccc1[N+](=O)[O-]`, for which the inhibition was -7.3% (inactive). Regarding `Cc1ccc2c(c1)N(S(=O)(=O)c1cc(-c3cc(C)no3)ccc1C)CCO2`, the inhibition was -4.6% (inactive). To `O=C(N/C(=C\c1ccc(F)cc1)C(=O)N1CCCCCC1)c1ccccc1` belongs -1.76% (inactive). For the compound `CCCCn1c(N)c(N(CC(C)C)C(=O)C2CSC3(C)CCC(=O)N23)c(=O)[nH]c1=O` (stereo not given), the inhibition is -1.21% (inactive). Consider `Cc1nc(C(=O)N2CCCC(C(=O)c3ccc(Cl)cc3)C2)cs1` (stereo not given), for which the inhibition was -0.29% (inactive). As for `CCC(Cc1ccccc1)NC(=O)C1CCCCC1` (stereo not given), the inhibition is -0.48% (inactive).

Take `COC(=O)c1cc2c(ccn2C)n1C`: the inhibition was -0.69% (inactive). To `O=C(NCCCc1ccccc1)c1cc(COc2c(F)cccc2F)on1` belongs -0.18% (inactive). With `CCn1c(SCc2ccccc2)nc2cc(OC)c(OC)cc2c1=O`, the inhibition is -1.81% (inactive). With `O=C(COc1ccc(Cl)cc1)N1CCN(c2cccc(C(F)(F)F)c2)CC1`, the inhibition was 20.5% (active).

`CN1C(=O)c2ccccc2C(C(=O)NCCCN2CCCC2)C1c1c[nH]c2ccccc12` (stereo not given): the inhibition was 3.18% (inactive). To `COc1ccc(C2CC(c3cccs3)Nc3nnnn32)cc1` (stereo not given) belongs 0.92% (inactive).

As for `COc1ccc2c(c1)OC(O)(C(F)(F)C(F)F)CC2=O` (stereo not given), the inhibition is 0.29% (inactive). With `CCOC(=O)c1sc2nc(C)nc(Nc3ccc(OC)c(OC)c3)c2c1C`, the inhibition was -0.83% (inactive). The same measure for `CCOc1ccc(C(=O)NCC(=O)N2CCN(c3ccc(C(F)(F)F)cn3)CC2)cc1`: 2.56% (inactive); for `O=C(CSc1nc2ccccc2c(=O)n1-c1ccc(F)cc1)NC1CC1`: 0.87% (inactive); for `CC/C(=N\NC(=O)c1c(C)nc2ccccn12)c1ccc(Cl)cc1`: -2.24% (inactive). The same measure for `COC(=O)c1ccc(SCc2ccccc2)nc1`: -1.56% (inactive); for `Cc1cc2ccccn2c1C(=O)c1cccc(S(=O)(=O)N2CCOCC2)c1`: -1.9% (inactive); for `CCNc1ccc(C(=O)OCC(=O)N2c3ccccc3NC(=O)C2(C)C)cc1[N+](=O)[O-]`: 2.28% (inactive). With `Cc1ccc(N(CC(=O)NC2CCCCC2)C(=O)CCCC(=O)Nc2ccccn2)c(C)c1`, the inhibition is -5.08% (inactive).

As for `O=C(NC(Cc1ccc(O)cc1)C(=O)O)/C(=C/c1ccccc1)NC(=O)c1ccccc1` (stereo not given), the inhibition is -3.61% (inactive).

As to `CCOC(=O)/C(=N\Nc1ccccc1Cl)N(C)C1CCS(=O)(=O)C1` (stereo not given), the inhibition is 6.62% (inactive). Take `O=C(COc1ccc2ccccc2c1)N1CCN(C(=O)c2cccs2)CC1`: the inhibition was 1.27% (inactive).

As to `O=C(COC(=O)CCOc1ccccc1)Nc1cc(S(=O)(=O)N2CCCCC2)ccc1Cl`, the inhibition is -5.97% (inactive).

Turning to `O=C(N/N=C/c1ccsc1)c1cc(O)cc(O)c1`, the inhibition is 3.13% (inactive). To `COc1cccc(NC(=O)N2C3CCCC2CC(NC(C)=O)C3)c1` (stereo not given) belongs -0.11% (inactive); to `O=C(O)CSc1nccn1-c1cccc(Cl)c1`, -1.21% (inactive). For `COCCOC(=O)c1sc(=S)n(CCOC)c1N`, the inhibition is 19.7% (active). To `CCCCN1C(=O)/C(=C2/Sc3ccc(Cl)cc3N2CC)SC1=S` belongs 2.19% (inactive); to `COc1ccc(/C=C/c2noc(-c3ccccc3OC(C)=O)n2)cc1`, -1.21% (inactive); to `Cc1cc(C)c(C#N)c(SCC(=O)NN2CC(=O)N(c3ccccc3F)CC2=O)n1`, -0.67% (inactive). The same measure for `Cc1ccccc1Nc1nc(N)nc(CSc2ccccc2)n1`: -4.27% (inactive). The same measure for `CCN1C(=O)/C(=C2/Sc3ccccc3N2CCCS(=O)(=O)O)SC1=S`: 14.2% (active); for `O=C1COc2ccc(NC(=O)N3CCN(c4ccc(F)cc4)CC3)cc2N1`: -0.21% (inactive); for `O=C(CCCn1c(=O)c2sccc2n(CC(=O)NCC2CCCO2)c1=O)NCc1ccco1` (stereo not given): 4.84% (inactive). Consider `COc1cc(OC)cc(C(=O)NNC(=O)CNC(=O)c2ccc(Br)o2)c1`, for which the inhibition was -3.43% (inactive). The same measure for `Cc1cc(C)c2c(n1)sc1c(=O)n(-c3ccccc3)c(=O)[nH]c12`: -3.16% (inactive); for `O=C1NC2(CCCCCC2)C(=O)N1CCS(=O)(=O)Oc1ccccc1`: -0.42% (inactive). To `CCCCc1nc2cc(C(=O)N3CCCCC3CCO)ccc2o1` (stereo not given) belongs -0.28% (inactive); to `COc1ccc(-c2nc(CS(=O)CC(=O)NCc3ccccn3)c(C)o2)cc1` (stereo not given), 25% (active); to `CC(C)(C)c1ccc(CCC2OCC(CN3CCOCC3)O2)cc1` (stereo not given), -1.79% (inactive).

Regarding `COc1cccc(NC(=S)NC(=O)c2c(Cl)c(C)nn2C)c1`, the inhibition is -3.22% (inactive). To `COC(=O)c1sc(=S)n(-c2ccc(Cl)cc2)c1C` belongs 0.52% (inactive). As to `O=C(COc1ccccc1Cl)Nc1ccc(C(=O)c2ccc(C(=O)O)cc2)cc1`, the inhibition was 0.16% (inactive). To `O=C(CC1Nc2ccccc2NC1=O)Nc1ccccc1` (stereo not given) belongs -11.2% (inactive). The same measure for `COc1ccc(NS(=O)(=O)c2cccc(C(=O)NCCc3ccc(S(N)(=O)=O)cc3)c2)cc1`: 0.92% (inactive). To `COc1ccc(CCNC(=O)c2ccc3c(c2)NC(=O)C(N2CCOCC2)S3)cc1OC` (stereo not given) belongs -0.92% (inactive); to `CC1(C)OC(=O)C(=CNC(CO)C(=O)O)C(=O)O1` (stereo not given), -1.91% (inactive); to `CCOCCCNC(=O)c1cn(CC(C)C)c(=O)c2c1c1ccccc1n2C`, 0.47% (inactive). Consider `CCOc1ccc(N2CC(C(=O)NCCN3C(=O)S/C(=C\c4cccnc4)C3=O)CC2=O)cc1` (stereo not given), for which the inhibition is 7.93% (inactive). As for `O=C(CCNS(=O)(=O)c1ccccc1C(F)(F)F)Nc1ccncc1`, the inhibition was -2.82% (inactive). The same measure for `COc1cccc(NC(=O)C2CCCN2C(=O)OCc2ccccc2)c1` (stereo not given): 1.14% (inactive); for `CCC(=C/c1sc2ccc3ccccc3c2[n+]1C)/C=C1\Sc2ccc3ccccc3c2N1C`: 25% (active); for `O=c1[nH]c2cccnc2n1-c1ccc([N+](=O)[O-])cc1`: -1.44% (inactive).

For `COc1ccccc1C(=O)NC(CCSC)C(=O)N1CCN(C(C)=O)CC1` (stereo not given), the inhibition is -1.6% (inactive). To `CC1Cn2c(nnc2-c2cccs2)S1` (stereo not given) belongs -1.86% (inactive); to `CC(Oc1ccc(F)cc1)C(=O)N1CCN(c2ncccn2)CC1` (stereo not given), -4.75% (inactive); to `O=C(Nc1nnc(C2COc3ccccc3O2)o1)c1ccc(F)cc1` (stereo not given), -3.93% (inactive).

On to `CC(=O)N1C(C)c2ccccc2C(C)(C)CC12CCCCC2` (stereo not given), for which the inhibition is 0.06% (inactive). The same measure for `COC(=O)c1ccc(CSc2ccc(S(=O)(=O)N3CCCCC3)cn2)cc1`: -1.32% (inactive); for `CCCCn1c(N)c(N(CCC(C)C)C(=O)c2ccc(COc3ccccc3)o2)c(=O)[nH]c1=O`: 2.38% (inactive); for `CCOC(=O)C1=C(CC)Nc2ccccc2N=C1NC(=O)c1cccc(S(=O)(=O)N2CCCC2)c1`: -0.79% (inactive). The same measure for `CCOc1ccc(N(CC(=O)NCCc2ccc(OC)cc2)S(C)(=O)=O)cc1`: 1.18% (inactive). The same measure for `CC(C)CC1(C(=O)NCc2ccccn2)C=CCN1C(=O)c1ccccc1` (stereo not given): 0.98% (inactive).

Regarding `COc1ccc(/C=C2\CCCC3C2=NN(C(=O)c2scnc2C)C3c2ccc(OC)cc2)cc1` (stereo not given), the inhibition is -3.35% (inactive). To `CCCCn1c(N)c(N(CCC(C)C)C(=O)CC2OC(=O)c3ccccc32)c(=O)[nH]c1=O` (stereo not given) belongs 16.4% (active); to `CCc1noc(C)c1C(=O)N1CCN(S(=O)(=O)c2cccc(C(F)(F)F)c2)CC1`, -4.37% (inactive). To `CCOC(=O)C1(CC2CCCCO2)CCN(Cc2nc(-c3cccs3)oc2C)CC1` (stereo not given) belongs -3.08% (inactive); to `Cc1c(Br)c([N+](=O)[O-])nn1CC(=O)N1CCN(Cc2ccccc2)CC1`, 1.03% (inactive); to `COc1ccc(C(C)NC(=O)C2CCCC2)cc1` (stereo not given), 0.96% (inactive).

For `CCOc1ccc(-n2cnnn2)cc1S(=O)(=O)N1CCC(C)CC1C` (stereo not given), the inhibition is 3.81% (inactive). To `O=C(CN1C(=O)CCC1=O)Nc1ccc(S(=O)(=O)N2CCOCC2)cc1` belongs -5.25% (inactive); to `Cc1ccc(NC(=O)NNC(=O)c2sccc2-n2cccc2)cc1`, -1.32% (inactive); to `CC1=C[C@H]2Cc3cc(C)cc(C)c3S(=O)(=O)[C@@H]2C=C1`, -3.78% (inactive). The same measure for `CCOC(=O)Cc1csc(NC(=O)CN(C)S(=O)(=O)c2ccc3c(c2)CCC(=O)N3)n1`: -0.84% (inactive). Consider `CSc1nc(-c2ccccc2)nc(C(Cl)Cl)n1`, for which the inhibition is 3.5% (inactive).

In the case of `O=C(O)CCS(=O)(=O)c1ccc(-c2ccccc2)cc1`, the inhibition was -0.07% (inactive). The same measure for `COc1cccc(OC)c1C(=O)NC(=S)Nc1ccc(N2CCOCC2)c(Cl)c1`: -4.94% (inactive). Take `COc1ccc(-c2nc(CS(=O)CC(=O)NCc3ccccc3)c(C)o2)cc1OC` (stereo not given): the inhibition is -1.5% (inactive). The same measure for `O=C1CC(C(F)(F)C(F)(F)C(F)(F)C(F)(F)F)=Nc2ccccc2N1`: 0.46% (inactive); for `CCCCCCNCCn1cnc2c(N)ncnc21`: -4.2% (inactive).

The term inhibition denotes the change of the read-out against control, counted positive when it falls.
